# TRHR enhancer: allosteric enhancers of human TRH receptor; enhancement, % at 2 µM; P34981; 360,000 tested, 0.66% active; TRHR cells, fluo-8 calcium fluorescence, EC20 TRH enhancement; in the data active = enhancement above about 30%; also: 0% is about no effect
#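 Enhancer read-out: after compound pinning and an initial kinetic agonist-mode read, an EC20 of TRH (10 nM final) was injected and fluo-8 calcium signal (Ex 480/Em 530) followed at 1 s/cycle for 100 cycles in TRHR-expressing cells.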
# TRPV1 potentiator: human TRPV1 potentiation | Q8NER1 | TRPV1-expressing cells, Fluo-8 calcium influx, capsaicin EC20 potentiation | potentiation, % at 8.33 µM | 320,000 tested, 0.02% active | AID 540277; in the data active = potentiation above about 80%; inconclusive = between about 30% and that limit; also: 0% is about no effect
# Target sequence (Q8NER1 whole entry, looked up): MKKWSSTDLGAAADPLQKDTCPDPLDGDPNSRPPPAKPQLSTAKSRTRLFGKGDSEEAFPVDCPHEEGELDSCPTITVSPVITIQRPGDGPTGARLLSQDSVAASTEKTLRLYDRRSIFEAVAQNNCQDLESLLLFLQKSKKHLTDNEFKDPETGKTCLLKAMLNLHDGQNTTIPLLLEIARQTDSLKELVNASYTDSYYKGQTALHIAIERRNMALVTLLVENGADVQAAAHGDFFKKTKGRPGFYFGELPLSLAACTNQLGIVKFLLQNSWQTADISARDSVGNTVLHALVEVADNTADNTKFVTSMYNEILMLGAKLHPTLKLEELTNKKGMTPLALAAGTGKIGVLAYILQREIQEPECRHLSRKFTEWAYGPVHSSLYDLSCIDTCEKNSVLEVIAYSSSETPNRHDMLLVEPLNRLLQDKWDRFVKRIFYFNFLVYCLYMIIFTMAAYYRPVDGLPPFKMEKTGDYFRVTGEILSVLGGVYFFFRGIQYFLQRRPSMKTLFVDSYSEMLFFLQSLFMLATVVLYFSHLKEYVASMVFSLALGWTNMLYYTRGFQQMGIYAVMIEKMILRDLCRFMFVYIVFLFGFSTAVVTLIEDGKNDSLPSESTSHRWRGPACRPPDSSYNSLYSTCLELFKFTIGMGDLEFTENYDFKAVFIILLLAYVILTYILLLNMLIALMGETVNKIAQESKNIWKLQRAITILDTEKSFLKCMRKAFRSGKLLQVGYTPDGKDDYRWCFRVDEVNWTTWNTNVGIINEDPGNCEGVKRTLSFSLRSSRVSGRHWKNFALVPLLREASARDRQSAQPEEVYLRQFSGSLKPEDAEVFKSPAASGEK
#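 TRPV1-expressing cells were cultured overnight at 35.5C and loaded with Fluo-8 calcium dye for 40 to 90 min at room temperature. After a 10 s baseline, compound was added and calcium influx was read kinetically for 3 min (ex 480/em 520 nm).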
# TRPV1 ag: activates the human vanilloid receptor TRPV1 | Q8NER1 | TRPV1-expressing cells, Fluo-8 calcium influx, agonist mode | activation, % at 8.33 µM | 320,000 tested, 0.19% active | AID 540275; in the data active = activation above about 80%; inconclusive = between about 30% and that limit; also: 0% is about no effect
#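 TRPV1-expressing cells were cultured overnight at 35.5C and loaded with Fluo-8 calcium dye for 40 to 90 min at room temperature. After a 10 s baseline, compound was added and calcium influx was read kinetically for 3 min (ex 480/em 520 nm).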
# TRHR ag: agonists of human TRH receptor. P34981. 360,000 tested, 0.18% active. activation, % at 2 µM. TRHR cells, calcium flux fluo-8, FDSS agonist mode. AID 493084; in the data active = activation above about 30%; also: 0% is about no effect
#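 TRHR-expressing cells, plated overnight in medium with 10% serum, were loaded with fluo-8 calcium dye at room temperature. After a 10 s baseline, library compound was pin-added and calcium release was recorded kinetically (ex 480/em 530) as agonist response.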
# TRPML1 agonist: activates the human TRPML1 channel. Q9GZU1. TRPML1-expressing cells, Ca2+ dye fluorescence, FDSS. activation, % (test concentration not listed). 410,000 tested, 0.12% active. AID 624414; in the data active = activation above about 50%; inconclusive = mostly about 30% to 49%; also: 0% is about no effect
#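 Calcium fluorescence on an FDSS kinetic reader gave the read-out. Tet-induced TRPML1-DL cells were plated overnight, dye-loaded (Ca8 with quencher, 45-90 min, room temperature, dark), then read 110 s after compound addition, and again 110 s after 4uM final 54-4 (EC80).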
# TRPML1 inh: inhibitors of human TRPML1 channel; TRPML1-inducible cells, Ca2+ dye fluorescence, FDSS; stronger effect = lower value; inhibition of EC80 agonist-evoked calcium signal; activity change, negative = inhibition, % (no concentration beside the values); 390,000 tested, 0.02% active; in the data active = activity change below about -50%; inconclusive = between about -30% and that limit;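 also: stimulus is agonist 54-4 at its EC80 concentration; % is scaled to controls: 0 for no effect and ±100 for the full control effect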
#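 Calcium fluorescence in TRPML1-DL cells induced overnight with Tet: a 110 s read after compound pin addition, then a 110 s antagonist read after challenge with 54-4 at 4 uM final (EC80).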
# An asterisk follows results filed as active; i = inactive; u = inconclusive; x = no result shown. The list is not random: actives were taken first. Their share in the collection is about 0.99%.
SMILES,TRHR enhancer,TRPV1 potentiator,TRPV1 ag,TRHR ag,TRPML1 agonist,TRPML1 inh
CC(=O)NC1CCCN(O)C(=O)/C=C(\C)CCOC(=O)C(NC(C)=O)CCCN(O)C(=O)/C=C(\C)CCOC(=O)C(NC(C)=O)CCCN(O)C(=O)/C=C(\C)CCOC1=O (configuration not stated),35.6*,6.7,-3.1,0.4,x,x
CCN(CC)c1ccc2cc(/C(N)=N/NC(=O)c3cccs3)c(=O)oc2c1,-3.7,-7.6,19.0,25.2,x,x
COc1ccc2c(c1C)CCC(C)(C#N)C2=O (configuration not stated),x,x,x,x,77.9*,-24.3
Cc1cccc(C(=O)NC(=S)NNC(=O)c2ccc(Cl)cc2)c1,3.6,-32.3,u,29.0,u,-6.1
O=C(NC(=S)Nc1ccc(N2CCCCC2)cc1)c1cccs1,1.0,-19.9,10.0,1.0,1.1,-17.1
Cc1[nH]c2ccccc2c1/C=N/Nc1ccc([N+](=O)[O-])cc1,8.5,-3.0,9.7,37.6*,18.6,7.6
CC(C)(C)n1ncc2c(=O)n(Cc3ccc(SC(F)(F)F)cc3)cnc21,x,x,x,x,1.6,30.7
COc1cc(/C=N/N2C(=O)CSC2=S)ccc1O,1.1,3.1,-0.5,5.6,1.6,-15.4
Cn1c(=O)c(NC2CCCCC2)c2c3c(cccc31)C(=O)c1ccccc1-2,4.6,15.2,89.0*,218.9*,100.0*,u
NNC(=O)C(C(=O)OCc1ccccc1)c1ccccc1 (configuration not stated),1.9,x,x,1.6,x,x
COc1ccccc1NC(=O)c1sc2nc(Cc3ccccc3)cc(C(F)(F)F)c2c1N,7.4,12.5,1.4,3.5,1.0,-2.9
O=C1Nc2ccccc2/C1=C/c1ccc([N+](=O)[O-])cc1,-2.3,-7.5,-6.1,0.1,-0.1,26.6
Oc1cncc(-c2cccnc2)c1,30.5*,0.8,1.1,0.5,0.2,-7.8
Cc1cc(Nc2ccccc2)c2c([N+](=O)[O-])cc(C)c(C)c2n1,39.1*,2.6,3.5,-1.1,0.8,-6.3
COCCn1c(C)cc(O)c(C(c2ccccc2OC)N2CCCCC2)c1=O (configuration not stated),0.2,x,x,-0.1,0.9,-1.6
O=C(CBr)c1ccc(Oc2ccc(C(=O)C[n+]3ccccc3Cl)cc2)cc1,x,x,x,x,-0.3,x
CN(CC(=O)NCc1ccccc1)Cc1ccc(Cl)cc1,33.3*,-18.8,u,-1.2,2.1,-18.4
CC(C)(C)c1ccc(C(=O)C[n+]2ccc(Cl)c3ccc(Cl)cc32)cc1,x,x,x,x,-0.6,x
CN(C)c1ccc(/C=C/c2ncnc3ccccc23)cc1,x,x,x,x,82.2*,x
Cc1ccc(-n2c(=O)c3sccc3n(CC(=O)NC3CCCC3)c2=O)cc1,-1.3,26.4,-4.1,-0.7,0.5,-9.5
CC(=O)Nc1ccc(S(=O)(=O)N2CCSC2c2ccco2)cc1 (configuration not stated),0.8,3.0,3.3,0.8,-0.5,-4.0
CC1(c2ccc([N+](=O)[O-])cc2)Nc2ccccc2S1 (configuration not stated),31.1*,-19.0,-9.8,-0.2,0.4,u
O=C(COC(=O)c1cc(Cl)ccc1O)c1ccc2c(c1)OCO2,38.4*,-6.1,10.3,-0.2,1.3,21.4
O=S(=O)(c1ccccc1)N1CCSC1c1ccco1 (configuration not stated),33.8*,-2.2,4.5,0.4,0.2,1.8
O=C(NC1CCCC1)C(c1ccc(F)cc1)N(C(=O)Cc1cccs1)c1ccc2c(c1)OCCO2 (configuration not stated),30.4*,-22.6,27.8,0.2,0.9,-1.9
SMILES,TRHR enhancer,TRPV1 potentiator,TRPV1 ag,TRHR ag,TRPML1 agonist,TRPML1 inh
CCOC(=O)c1nc2sc3c(c2c(=O)n1C(C)C(=O)OCC)CCCC3 (configuration not stated),21.9,7.7,80.2*,-0.5,2.4,5.9
CCc1ccc(NC(=O)c2ccc(S(=O)(=O)NCc3cccnc3)cc2)cc1,11.5,-31.1,87.2*,0.9,1.1,-4.2
O=C(NNC(=O)c1cccs1)c1ccc(F)cc1,36.3*,-6.7,2.3,-0.1,-0.2,-9.4
O=C(CSc1ccccc1)NNC(=O)c1ccncc1,31.6*,5.4,-0.1,-0.1,1.3,4.0
CC(=O)COc1coc(CN2CCN(c3ccc(F)cc3)CC2)cc1=O,31.4*,-16.7,1.8,0.2,0.1,4.1
Cc1ccc2nc(NC(=O)C3CC(=O)N(Cc4ccco4)C3)sc2c1 (configuration not stated),36.3*,-5.1,7.2,0.6,-0.4,3.3
Cc1ccc(Cn2ccc(=O)c(OCc3c(Cl)cccc3Cl)c2C)cc1,39.2*,u,-13.7,0.3,1.7,19.5
COc1cc2c(cc1OC)[C@@H]1O[C@](CCCCN3C(=O)c4ccccc4C3=O)(C2)Oc2cc(C)n(-c3ccccc3)c(=O)c21,-0.5,i,i,0.5,x,x
CCCN(CCC)c1ccc(/C=C/c2ccc3cc(OCC)ccc3n2)cc1,-3.7,15.7,10.9,35.1*,22.3,1.3
COc1cc(CNC(=O)CCCC/C=C/C(C)C)ccc1O,5.7,-2.4,103.3*,-0.5,1.3,-20.8
Clc1cccc(-c2noc3ncnc(NC4CCCCC4)c23)c1,-1.3,x,x,-0.7,1.2,-12.2
Cn1c(=O)cc2c3c(c(N4CCCCC4)ccc31)C(=O)c1ccccc1-2,2.4,3.1,5.2,0.6,3.0,-4.6
CCc1nn(CC(=O)NCc2ccccc2)c(=O)c2cccn12,-8.2,x,x,1.4,1.2,3.6
O=C(CSc1nnc(CNC(=O)c2ccc(F)cc2)o1)NCCc1ccccc1,-2.8,-3.9,-4.9,-0.5,1.1,-10.4
CN(C)c1ccc(N=Nc2ccnc3ccccc23)cc1,x,x,x,x,-0.6,x
Cc1nc2c(n1C1CCCCC1)C(=O)c1ccccc1C2=O,15.0,-5.9,-3.6,-0.8,65.4*,-4.4
CN1CCCc2cc(/C=C/c3ccnc4ccccc34)ccc21,x,x,x,x,52.5*,x
CSc1ncc(Cl)c(C(=O)Nc2c(C(=O)c3ccc(C)cc3)oc3ccccc23)n1,0.3,x,x,0.2,-0.8,-8.4
CCCNC(=O)C/C(C)=N/NC(=O)COc1ccc(C)cc1Br,19.6,-35.8,3.8,-0.1,0.1,-2.7
COc1ccc(-n2nc3ccc(NC(=O)c4cccc(OCCC(C)C)c4)cc3n2)cc1,35.7*,x,x,1.8,0.1,3.7
Cc1ccc(CNS(=O)(=O)NCc2ccccc2)cc1,37.8*,-4.8,0.6,-0.6,0.7,-5.4
COc1ccccc1CN(C)CC(=O)c1c(C)[nH]c2ccccc12,x,x,x,x,0.0,x

# Bioassay records (PubChem BioAssay)
